In PubChem BioAssay AID1671190 (National Center for Advancing Translational Sciences (NCATS), 2021):
Among all 580,000 compounds or so, about 6,100 (1.1%) were called active. Inconclusive results (about 15%) are left out. The call rests on the fitted dose curve; in most records, active means well fitted inhibition curve with a large enough effect; inconclusive means small, poorly fitted or top-dose-only effect, or another doubt; inactive means no such curve, though single readings can be large or run the other way. The full list was thinned out, with actives kept by preference.

Target: Polyunsaturated fatty acid lipoxygenase ALOX12 (Homo sapiens) (UniProt P18054)
Assay: Primary qHTS assay for inhibitors of human arachidonate 12S-lipoxygenase (ALOX12): Round 2
Settings: purified 12hLO, xylenol orange hydroperoxide absorbance; series mostly up to 108 µM
Outline: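 Hydroperoxide product was detected by ferrous iron/xylenol orange as the 573 to 405 nm absorbance ratio. Arachidonic acid at 40 uM (final) was turned over for 30 min at room temperature by 150 nM human 12hLO, pH 7.0 Hepes buffer, after 15 min compound preincubation.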
On the % scale 0 is the no-effect control and ±100 the full control effect; potency means the concentration at half of the fitted maximal effect.

Chain of Polyunsaturated fatty acid lipoxygenase ALOX12 (Homo sapiens) (P18054 whole entry, looked up): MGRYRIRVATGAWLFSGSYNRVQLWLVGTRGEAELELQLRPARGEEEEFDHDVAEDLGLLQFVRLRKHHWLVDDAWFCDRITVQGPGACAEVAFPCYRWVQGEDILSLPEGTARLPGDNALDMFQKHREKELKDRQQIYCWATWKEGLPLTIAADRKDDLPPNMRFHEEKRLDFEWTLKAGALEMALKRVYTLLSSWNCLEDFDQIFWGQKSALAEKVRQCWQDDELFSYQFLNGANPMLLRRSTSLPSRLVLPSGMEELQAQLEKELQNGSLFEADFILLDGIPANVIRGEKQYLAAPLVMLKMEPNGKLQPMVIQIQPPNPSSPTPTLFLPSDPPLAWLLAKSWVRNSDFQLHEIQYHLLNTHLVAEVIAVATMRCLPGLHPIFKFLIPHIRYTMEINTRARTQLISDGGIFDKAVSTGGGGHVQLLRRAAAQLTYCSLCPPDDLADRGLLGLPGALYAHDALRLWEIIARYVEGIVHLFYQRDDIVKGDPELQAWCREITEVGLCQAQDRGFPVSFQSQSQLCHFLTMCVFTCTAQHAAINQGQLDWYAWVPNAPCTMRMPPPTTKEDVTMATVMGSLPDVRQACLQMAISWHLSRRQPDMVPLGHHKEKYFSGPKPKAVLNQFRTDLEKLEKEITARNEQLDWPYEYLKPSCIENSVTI

Potency, inactive:
COC(=O)C1CCCCN1S(=O)(=O)c1cc(Cl)ccc1Cl (centres undefined)
Cc1ccc(C)c(NC(=O)N2CCCC2c2ccco2)c1 (centres undefined)
CC(=O)Nc1ccc(NC(=O)CSc2nnc(C3CC3)n2-c2ccccc2)cc1
CN(C)c1ncnc2sc3c(c12)CCN(Cc1ccccc1)C3
Cc1c(Cl)cccc1NC(=O)[C@@]1(CC(=O)O)CC(/C=C/c2ccccc2)=NO1
Cc1ccc(/C=C/C(=O)/C=C/c2ccc(C)cc2)cc1
CC1(C2CC2)NC(=O)N(CC(=O)Nc2cccc3cccnc23)C1=O (centres undefined)
COc1ccc(C(=O)COC(=O)c2ccc3c(c2)OCCO3)cc1
COc1cc(C2CC(=O)Nc3nc(-c4ccccc4)[nH]c(=O)c32)ccc1OCc1ccc(F)cc1 (centres undefined)
CCNC(=S)NC1CC(C)(C)NC(C)(C)C1
Cc1nc2nc(CC(=O)NCc3ccccc3)nn2c(C)c1Cc1ccc(Cl)cc1
CC(C)Cn1nc(C(=O)Nc2ccc3nc(N4CCOCC4)sc3c2)c2ccccc2c1=O
Cc1ccc([S+](=O)([O-])N2CCC3(CC2)CC(=O)N(c2ccccc2)c2ccccc2O3)cc1
CCNC(=S)Nc1ccc(C)cc1Br
COc1cccc(CN2Cc3cc(NC(=O)Cc4cccs4)ccc3OC(C)C2=O)c1OC (centres undefined)
CCC1CCCCN1C(=O)Cn1cccc1-c1nc(-c2ccc(F)cc2)no1 (centres undefined)
Cc1noc(C)c1CS(=O)(=O)c1cc(Cl)ccc1Cl
CCOc1ccc2[nH]c(=O)c(CN(CCCO)C(C)=O)cc2c1
O=C(NCCCN1CCN(Cc2ccccc2)CC1)c1ccccc1C(F)(F)F
Cc1ccccc1/C=C/C(=O)NC(C)CO (centres undefined)
CCn1cc(CN2CCC(N3CC(OCC4CC4)C34CCCCC4)CC2)cn1 (centres undefined)
Cc1cnc(-c2ccccc2)n1CCNC(=O)CCC1CCCC1
Cc1ccccc1OCCN(C)Cc1cc(=O)oc2cc(O)ccc12
O=C(c1ccccc1)c1cccn1CC(=O)N1CCN(c2ccc(F)cc2)CC1
COc1cccc(CN2C[C@@H](F)[C@@H](OCc3nc4ccccc4n3C)C2)n1
CC(=O)SC(CC(=O)c1ccccc1)c1ccccc1 (centres undefined)
O=C(c1cn[nH]c1)N1CC2(CN(Cc3cccc(Cl)c3)CC2COc2ccccc2)C1 (centres undefined)
Cc1cccc(C)c1Nc1nc(-c2ccccc2)cs1
O=C(CSc1ccc([N+](=O)[O-])cn1)Nc1ccc(N2CCOCC2)c(Cl)c1
COc1ccc(C2CC(=O)NC(SCC(=O)Nc3c(C)cccc3C)=C2C#N)cc1OC (centres undefined)
CC1(C)Cc2sc3c(=O)n(Cc4ccc(Cl)cc4Cl)cnc3c2CO1
Cc1ccc(-n2nnnc2SCc2ncc(-c3ccccc3)o2)cc1
O=C(NCC1CCN(c2cc(-c3ccc(Cl)cc3)[nH]n2)CC1)c1ccc2nc[nH]c2c1
N#CCCN1CCC(c2ccccc2)C1 (centres undefined)
CCCc1nc(-c2ccccc2O)n(-c2ccccc2)n1
CC(NC(=O)CSc1ccc(F)c(F)c1)c1nc2ccccc2[nH]1 (centres undefined)
CCCCCCCC1CCC(c2ccc(-c3ccc(CCCC)cn3)cc2)CC1 (centres undefined)
O=C(COc1ccc(F)cc1Cl)Nc1ncn[nH]1
CCOC(=O)c1c(C)[nH]c(C(=O)OC)c1C
CC(C)COC(=O)/C(C#N)=C\c1c[nH]c2ccccc12
N#Cc1ccccc1CN1C(=O)S/C(=C/c2cccn2-c2cccc(C(=O)O)c2)C1=O
O=C1CC(NCc2ccoc2)CN1CCc1cccc(Cl)c1 (centres undefined)
COc1ccc(Nc2nc(-c3cccc(OC)c3OC)no2)cc1
CC(C)C(=O)N(Cc1ccc2cc[nH]c2c1)C1CC1
CCOc1ccc(CNC(=O)c2cc(-c3ccc(Cl)s3)nc3ccccc23)cc1
CC(C)(C)c1ccc2c(c1)OCCOCCOCCOc1ccc(C(C)(C)C)cc1OCCOCCOCCO2
O=C(NCCC(=O)N1CCn2nc(C(=O)O)cc2C1)c1ccc(F)cc1
CN1CCCN(S(=O)(=O)c2ccc3c(c2)CCC3)c2ccccc21
CC1=C[C@@H](CNC2CCN(C)CC2)[C@H](C(C)C)C[C@H]1Cc1nc2ccccc2[nH]1

Potency, active:
CC(NC(=O)Cn1nc(C(N)=O)c2ccccc2c1=O)c1ccccc1 (centres undefined) 35.5 µM
C/C(=N\NC(=S)Nc1ccc(C)cc1)c1cc2ccccc2o1 25.1 µM
C/C(=N\NC(=S)NC1CCCCC1)c1ccc(C)o1 5.01 µM
Cc1nn2c(c1-c1ccnn1C(C)C)N(CC1CCOCC1)CCC2 12.6 µM
Cc1ccc(/C=C/C(=O)Nc2ccc([N+](=O)[O-])c(NC(=O)/C=C/c3ccc(C)o3)c2)o1 6.31 µM
C=CCNc1nc(Nc2ccc(Cl)cc2)nc(OC)n1 39.8 µM
CCc1ccc(Nc2n[n+](-c3ccccc3)c(-c3cccc(Cl)c3Cl)s2)cc1 39.8 µM
Cc1nn(CCc2nc(-c3ccccc3F)cs2)c2[nH]c(=O)cc(C(F)(F)F)c12 7.08 µM
CCCCC/C=C/C1=CC(=O)C[C@H](c2ccc(Cl)cc2)C1 35.5 µM
Nc1nc2c(s1)C(c1ccccc1)CC(=O)N2 (centres undefined) 22.4 µM
COC(=O)C1=C(C)N(Cc2ccc(F)cc2)C(=S)NC1c1cccc(Cl)c1 (centres undefined) 39.8 µM
COc1cc(/C=C/C2=CC(C)(C)NC(=S)N2)cc(OC)c1OC 44.7 µM
Cc1ccccc1N/N=C/c1ccc(N2CCOCC2)cc1 7.08 µM
Cc1cnc(-c2ccncc2)n1CCN 3.55 µM

Activity change, negative = inhibition, inactive:
O=C1NC(=O)C(=Cc2cccc(C(F)(F)F)c2)S1 -31.5% [at 57.4 µM]
